The values below come from PubChem BioAssay.

Usually inhibition stands for the change of the read-out against control, counted positive when it falls.

Test [1] is described as follows: inhibitors of CD8+ T cell-vesicle binding, pilot screen, LFA-1/ICAM-1 modulator project, MLPCN validation set, flow cytometry (AID 2523;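 active means response below a set limit, under 55% cells CD8-positive and vesicle-bound, and CD8 cells' 90th-percentile brightness under 279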;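 on vesicle binding response: mean PE anti-B7-1 fluorescence of CD8+ cells relative to row control; 100% = QL9-loaded vesicles with DMSO vehicle in the same plate row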). Particulars: 2C mouse CD8+ T cells, at 7 µM, stronger effect = lower value; double positive events: measured here: CD8+/vesicle+ event percentage. A general note: In flow cytometry, cells or beads pass a laser one at a time.
Test [2] deals with Integrin beta-1 (Homo sapiens) + Integrin alpha-4 (Homo sapiens) (UniProt P13612+P05556). Briefly: inhibition of HUTS-21 binding to VLA-4, pilot screen, VLA-4 allosteric modulator project, U937 cells, HUTS-21 mAb, flow cytometry, validation set (AID 2674;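 active means inhibition above 50%, about 3 SD of the validation set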;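 further: antibody binding induced by the VLA-4 ligand LDV present at three times its Kd; 0% = LDV ligand with antibody and no compound and 100% = antibody without LDV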). Particulars: HUTS-21 LIBS mAb binding, at 6.7 µM, stronger effect = higher value, binding induced by LDV ligand.
Integrin beta-1 (Homo sapiens) + Integrin alpha-4 (Homo sapiens), sequence (P05556 whole entry, looked up): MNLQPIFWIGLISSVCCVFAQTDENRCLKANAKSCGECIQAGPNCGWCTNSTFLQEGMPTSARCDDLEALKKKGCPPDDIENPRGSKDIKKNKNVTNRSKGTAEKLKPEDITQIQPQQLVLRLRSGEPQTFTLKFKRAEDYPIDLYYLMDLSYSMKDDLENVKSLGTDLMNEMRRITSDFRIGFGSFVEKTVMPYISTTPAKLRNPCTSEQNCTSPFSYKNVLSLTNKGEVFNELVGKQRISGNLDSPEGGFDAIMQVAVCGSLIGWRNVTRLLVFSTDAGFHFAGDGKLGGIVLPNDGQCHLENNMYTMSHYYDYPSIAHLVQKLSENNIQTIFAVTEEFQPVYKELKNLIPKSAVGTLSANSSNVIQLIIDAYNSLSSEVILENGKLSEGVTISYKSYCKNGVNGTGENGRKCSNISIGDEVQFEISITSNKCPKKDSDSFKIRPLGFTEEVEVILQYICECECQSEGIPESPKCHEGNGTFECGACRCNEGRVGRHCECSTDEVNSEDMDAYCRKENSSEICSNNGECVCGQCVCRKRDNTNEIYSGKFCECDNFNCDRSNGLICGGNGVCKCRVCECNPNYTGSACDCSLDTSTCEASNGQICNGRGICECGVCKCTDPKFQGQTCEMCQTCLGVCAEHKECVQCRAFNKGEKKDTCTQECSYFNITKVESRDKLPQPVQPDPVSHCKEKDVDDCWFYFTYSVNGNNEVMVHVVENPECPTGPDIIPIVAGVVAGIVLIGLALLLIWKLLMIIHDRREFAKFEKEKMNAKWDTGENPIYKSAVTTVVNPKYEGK
Integrin beta-1 (Homo sapiens) + Integrin alpha-4 (Homo sapiens), sequence (P13612 whole entry, looked up): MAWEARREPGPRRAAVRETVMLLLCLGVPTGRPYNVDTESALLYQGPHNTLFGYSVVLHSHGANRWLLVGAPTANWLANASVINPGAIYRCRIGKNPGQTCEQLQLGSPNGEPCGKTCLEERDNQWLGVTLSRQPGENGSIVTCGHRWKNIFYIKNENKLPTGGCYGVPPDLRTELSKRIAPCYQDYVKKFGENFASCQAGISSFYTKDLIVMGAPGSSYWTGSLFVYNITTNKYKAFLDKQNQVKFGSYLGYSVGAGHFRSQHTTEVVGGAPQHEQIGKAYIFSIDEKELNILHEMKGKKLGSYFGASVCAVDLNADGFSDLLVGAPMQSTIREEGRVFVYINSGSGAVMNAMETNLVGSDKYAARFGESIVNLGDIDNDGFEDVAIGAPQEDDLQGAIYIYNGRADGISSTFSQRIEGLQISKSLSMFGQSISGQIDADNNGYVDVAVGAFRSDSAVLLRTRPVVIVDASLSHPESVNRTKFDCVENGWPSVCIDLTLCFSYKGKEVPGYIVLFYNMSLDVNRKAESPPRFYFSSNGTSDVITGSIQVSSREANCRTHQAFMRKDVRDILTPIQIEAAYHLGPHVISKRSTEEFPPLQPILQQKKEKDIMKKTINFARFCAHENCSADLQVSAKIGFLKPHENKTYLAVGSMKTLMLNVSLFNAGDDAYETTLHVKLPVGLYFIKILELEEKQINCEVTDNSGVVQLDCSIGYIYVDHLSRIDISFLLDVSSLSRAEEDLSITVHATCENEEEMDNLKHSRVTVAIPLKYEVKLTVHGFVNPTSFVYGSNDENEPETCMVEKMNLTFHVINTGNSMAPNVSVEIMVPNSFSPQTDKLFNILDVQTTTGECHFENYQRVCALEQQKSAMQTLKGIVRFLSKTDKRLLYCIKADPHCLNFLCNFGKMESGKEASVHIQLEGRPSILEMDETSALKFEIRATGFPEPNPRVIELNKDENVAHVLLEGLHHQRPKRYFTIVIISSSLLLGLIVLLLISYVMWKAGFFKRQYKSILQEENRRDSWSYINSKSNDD
Test [3] can be described thus: superoxide lowering in aged yeast cells, pilot screen, validation compound set (AID 2706;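 active means superoxide response below 65% of plate, a cut near 3 SD across the whole screen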;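 further: yeast exposed to compound for one week at 30 degrees C before staining; 100% = mean of all compound wells on the same plate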). Particulars: S. cerevisiae aging, superoxide DHE fluorescence; at 10 µM, stronger effect = lower value.
Test [4] concerns the target Beta-adrenergic receptor kinase 1 (Homo sapiens) (UniProt P25098). Description: GRK2 binders displacing RNA aptamer, biochemical, validation, human GRK2, bead flow cytometry (AID 488806;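 active means aptamer binding inhibition above 30%, about 3 SD of noise from non-fluorescent compounds; inactive means inhibition at or below 30%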). Particulars: bead-bound GRK2, FAM-aptamer displacement, at 10 µM, stronger effect = higher value.
In test [5] the target is Beta-2 adrenergic receptor (Homo sapiens) (UniProt P07550). Description: beta2AR agonists driving receptor internalization, pilot screen, cell-based, FAP fluorogen, flow cytometry, validation set (AID 504459;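 active means percent response above 42, roughly 3 SD of non-fluorescent test compounds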;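 further: agonist-driven loss of surface beta2AR via internalization measured by FAP dye flow cytometry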). To be noted: Am2.2-beta2AR cells, FAP surface receptor flow cytometry; at 10 µM; stronger effect = higher value.
Beta-2 adrenergic receptor (Homo sapiens), sequence (P07550 whole entry, looked up): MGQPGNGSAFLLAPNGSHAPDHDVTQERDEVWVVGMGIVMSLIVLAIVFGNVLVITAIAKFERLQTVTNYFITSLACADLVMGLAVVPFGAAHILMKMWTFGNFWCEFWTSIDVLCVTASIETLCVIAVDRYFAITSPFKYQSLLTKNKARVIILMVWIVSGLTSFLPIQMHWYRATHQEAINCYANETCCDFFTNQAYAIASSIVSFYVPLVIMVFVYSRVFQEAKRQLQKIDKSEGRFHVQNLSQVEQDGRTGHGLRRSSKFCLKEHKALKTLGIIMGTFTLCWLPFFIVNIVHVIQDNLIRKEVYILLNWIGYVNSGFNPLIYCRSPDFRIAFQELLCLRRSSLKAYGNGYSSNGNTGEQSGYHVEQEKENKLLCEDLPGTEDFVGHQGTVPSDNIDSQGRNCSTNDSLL
For test [6], the target named is AP-2 complex subunit beta (Homo sapiens) (UniProt P63010). Description: inhibitors of arrestin peptide binding to AP2, pilot screen, biochemical, validation set, GST-AP2 beads, flow cytometry (AID 504541).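 Further: AP2 carries R879A mutation and is captured from E. coli lysate; bead-bound FITC arrestin peptide fluorescence measuring arrestin peptide binding to AP2; 0% = DMSO wells and 100% = excess unlabeled arrestin peptide control.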 To be noted: FITC arrestin peptide, at 10 µM, stronger effect = higher value, AP2 beta2 appendage fragment, R879A mutant.
AP-2 complex subunit beta (Homo sapiens), sequence (P63010 whole entry, looked up, the tested form may be a part, one chain of several): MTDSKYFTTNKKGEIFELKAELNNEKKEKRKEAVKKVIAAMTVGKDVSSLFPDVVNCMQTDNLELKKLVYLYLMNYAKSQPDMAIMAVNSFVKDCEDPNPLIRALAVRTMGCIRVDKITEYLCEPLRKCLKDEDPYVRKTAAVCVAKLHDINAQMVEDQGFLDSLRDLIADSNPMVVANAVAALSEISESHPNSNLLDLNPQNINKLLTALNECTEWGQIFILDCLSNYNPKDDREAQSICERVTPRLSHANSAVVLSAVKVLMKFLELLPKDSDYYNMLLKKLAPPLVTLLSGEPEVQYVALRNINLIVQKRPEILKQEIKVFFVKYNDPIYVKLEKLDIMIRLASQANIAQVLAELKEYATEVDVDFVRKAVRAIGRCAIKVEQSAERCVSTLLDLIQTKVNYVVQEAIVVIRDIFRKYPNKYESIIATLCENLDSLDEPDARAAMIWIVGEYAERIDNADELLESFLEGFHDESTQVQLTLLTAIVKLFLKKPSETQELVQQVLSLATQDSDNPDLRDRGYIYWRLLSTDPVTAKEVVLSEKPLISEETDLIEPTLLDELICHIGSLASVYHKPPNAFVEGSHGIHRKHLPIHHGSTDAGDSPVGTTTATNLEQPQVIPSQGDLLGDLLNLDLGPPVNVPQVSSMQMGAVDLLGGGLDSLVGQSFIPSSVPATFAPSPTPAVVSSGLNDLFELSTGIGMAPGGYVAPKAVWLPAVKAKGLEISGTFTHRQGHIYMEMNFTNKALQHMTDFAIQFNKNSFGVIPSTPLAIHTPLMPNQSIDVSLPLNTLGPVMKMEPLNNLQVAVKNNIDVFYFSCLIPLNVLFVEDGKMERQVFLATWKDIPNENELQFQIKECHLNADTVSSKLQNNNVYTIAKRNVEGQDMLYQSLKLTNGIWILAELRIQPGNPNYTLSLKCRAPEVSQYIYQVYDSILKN
Test [7] in a line: yeast V-ATPase proton transport modulators, S. cerevisiae, pHLuorin, HTS validation (AID 504600; in the data active means response above about 15%;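 further: plate controls were DMSO for no effect and reference compound for full effect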). To be noted: S. cerevisiae pHLuorin cytosolic pH, at 10 µM, stronger effect = higher value.
The test system of test [8] is anti-desmoglein-3 scFv antibody binding to human DSG3. Description: inhibitors of anti-DSG3 scFv binding to DSG3, pilot screen, biochemical, validation compound set, bead-based, flow cytometry (AID 588368;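 active means binding below the plate cutoff, the plate median minus 3 SD, with a reading above zero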;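 further: signal is the median channel fluorescence of bead-bound GFP antibody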). To be noted: Protein G beads, DSG3-Fc, scFv-GFP binding, at 10 µM, stronger effect = lower value.
A short description of test [9]: inhibitors of fungal efflux pumps CDR1, CDR2, MDR1, pilot screen, validation compound set, multiplex, phenotypic (AID 588506;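 active means efflux inhibition above 0.42, the validation set average plus 4 SD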;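 further: Nile Red retained in cells so higher fluorescence means more efflux inhibition; 0 = negative control wells and 1 = enniatin B 25 µM full block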). To be noted: S. cerevisiae pump-expressing triplex, Nile Red efflux flow cytometry; at 10 µM; stronger effect = higher value; the pumps come from Candida albicans.
In test [10] the target is ATP-binding cassette sub-family B member 6 (Homo sapiens) (UniProt Q9NP58). Description: ABCB6 transporter inhibitors, pilot screen, K562-ABCB6 cells, flow cytometry, validation set (AID 588550;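 active means inhibition above the screen-wide mean plus 3 SD, about 51%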;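 further: 0% = DMSO wells and 100% = benzethonium chloride 70 µM positive control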). To be noted: K562-ABCB6 porphyrin accumulation, 1 h, at 10 µM, stronger effect = higher value.
ATP-binding cassette sub-family B member 6 (Homo sapiens), sequence (Q9NP58 whole entry, looked up): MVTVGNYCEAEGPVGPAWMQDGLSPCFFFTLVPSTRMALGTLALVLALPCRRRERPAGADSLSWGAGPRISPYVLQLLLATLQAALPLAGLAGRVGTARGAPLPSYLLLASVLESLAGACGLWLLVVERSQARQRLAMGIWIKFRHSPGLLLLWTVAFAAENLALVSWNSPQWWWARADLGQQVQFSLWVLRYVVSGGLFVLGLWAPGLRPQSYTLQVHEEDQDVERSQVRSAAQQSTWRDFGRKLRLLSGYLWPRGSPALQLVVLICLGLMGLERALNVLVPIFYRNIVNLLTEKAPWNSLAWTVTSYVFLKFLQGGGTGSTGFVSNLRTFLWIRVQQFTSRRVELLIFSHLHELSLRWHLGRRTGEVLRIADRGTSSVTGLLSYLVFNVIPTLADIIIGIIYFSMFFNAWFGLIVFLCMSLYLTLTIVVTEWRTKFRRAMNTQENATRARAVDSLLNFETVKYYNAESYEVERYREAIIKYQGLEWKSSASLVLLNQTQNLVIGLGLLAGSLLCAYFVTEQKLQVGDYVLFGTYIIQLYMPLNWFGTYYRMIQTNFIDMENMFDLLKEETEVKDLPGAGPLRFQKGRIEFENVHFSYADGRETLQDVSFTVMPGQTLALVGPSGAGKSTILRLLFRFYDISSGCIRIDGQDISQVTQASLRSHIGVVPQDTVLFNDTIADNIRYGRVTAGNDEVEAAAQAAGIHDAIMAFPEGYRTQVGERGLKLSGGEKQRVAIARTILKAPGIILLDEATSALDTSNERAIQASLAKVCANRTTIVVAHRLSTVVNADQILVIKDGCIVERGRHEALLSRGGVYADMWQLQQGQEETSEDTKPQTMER
Test [11] in a line: promoters of myeloid differentiation in arrested cells, primary screen, cell-based, GFP/MAC1 double positive, flow cytometry, validation set (AID 588685;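 active means differentiation response of at least 50%, scaled between solvent and reference control, from cells with both markers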;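 further: compound exposure lasts four days before antibody staining and flow analysis; 0% = DMSO wells and 100% = 5 µM fulvestrant positive control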). To be noted: ER-HoxA9 marrow cells, stronger effect = higher value, normalized: vehicle 0, fulvestrant 100.

SMILES strings stand for the structures. Activity calls are given as the source filed them.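 How the source made its calls, unless noted: active means inhibition above 54%, about 3 SD of non-fluorescent compounds; inactive means the rest.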

Beta-adrenergic receptor kinase 1 (Homo sapiens), sequence (P25098 whole entry, looked up): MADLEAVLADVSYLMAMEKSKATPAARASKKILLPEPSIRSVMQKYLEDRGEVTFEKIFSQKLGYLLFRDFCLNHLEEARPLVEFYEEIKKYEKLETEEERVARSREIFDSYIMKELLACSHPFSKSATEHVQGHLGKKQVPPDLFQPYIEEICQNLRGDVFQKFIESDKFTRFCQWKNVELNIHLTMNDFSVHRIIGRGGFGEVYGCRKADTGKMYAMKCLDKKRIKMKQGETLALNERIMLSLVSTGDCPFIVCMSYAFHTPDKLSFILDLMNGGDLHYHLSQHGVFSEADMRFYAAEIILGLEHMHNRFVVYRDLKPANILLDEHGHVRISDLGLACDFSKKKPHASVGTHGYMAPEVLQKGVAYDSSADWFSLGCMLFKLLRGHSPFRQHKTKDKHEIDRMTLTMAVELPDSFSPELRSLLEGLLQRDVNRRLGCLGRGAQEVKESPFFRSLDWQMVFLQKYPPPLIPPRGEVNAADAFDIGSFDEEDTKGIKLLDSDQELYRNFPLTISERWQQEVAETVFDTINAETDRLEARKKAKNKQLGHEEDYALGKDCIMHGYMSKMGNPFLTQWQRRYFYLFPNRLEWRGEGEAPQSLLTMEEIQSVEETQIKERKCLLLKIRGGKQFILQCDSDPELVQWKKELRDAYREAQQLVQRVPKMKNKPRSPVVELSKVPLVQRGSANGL

In [1], `CC(COc1ccccc1)N(CCCl)Cc1ccccc1` (configuration not stated) showed a double positive events of 70.8%. In addition, the vesicle binding response in [1] is 566% (inactive). Also, the inhibition in test [2] is 6.46% (inactive); in test [6], 1.11% (inactive); in test [10], 10% (inactive). Also, the superoxide response (% of plate) in test [3] is 97.4% (inactive). Besides, the aptamer binding inhibition in test [4] is 2% (inactive). Also, the response in test [5] was -7.17% (inactive); in test [7] it was 2.49% (inactive). Further, the binding (% of control) in test [8] was 100% (inactive). Further, in [9], the efflux inhibition (fraction of control) is -0.35 (inactive). Also, in test [11], the differentiation response was 0% (inactive).

Consider `C=CCn1c(SCC(=O)NC2CCCCC2)nc2ccccc2c1=O`, for which the double positive events in test [1] is 57.6%. Besides, in test [1], the vesicle binding response is 172% (inactive). Besides, the values for the inhibition in [2], in test [6] and in [10] were 4.27% (inactive), 1.93% (inactive) and -4% (inactive), respectively. Besides, the superoxide response (% of plate) in [3] was 114% (inactive). In test [4], the aptamer binding inhibition was 3% (inactive). For the same compound, the response is -5.54% (inactive) in test [5] and 11.4% (inactive) in test [7]. Further, the binding (% of control) in [8] was 99.2% (inactive). Besides, the efflux inhibition (fraction of control) in [9] is 0 (inactive). Further, the differentiation response in [11] is -17.7% (inactive).

With `CC(C)CC(=O)OC1C(N2CCOCC2)c2c(ccc(/C=C/C(=O)N3CCOCC3)c2O)OC1(C)C` (configuration not stated), the double positive events in [1] is 57.1%. Also, the vesicle binding response in test [1] was 158% (inactive). In addition, the inhibition is -3.16% (inactive) in test [2], 35% (inactive) in test [6] and 5% (inactive) in test [10]. In addition, the superoxide response (% of plate) in [3] is 101% (inactive). In test [4], the aptamer binding inhibition was -1% (inactive). Also, the response is 84.7% (active) in [5] and -2.63% (inactive) in test [7]. Besides, in [8], the binding (% of control) is 108% (inactive). Besides, the efflux inhibition (fraction of control) in [9] was 0.37 (inactive). The differentiation response in [11] is 53.6% (active).

Regarding `COc1ccc(/C=N\NC(=O)CCc2c(C)n[nH]c2C)c(OC)c1OC`, the double positive events in test [1] stood at 60.3%. Besides, in test [1], the vesicle binding response is 151% (inactive). The inhibition in test [2] is -3.16% (inactive); in test [6], 7.15% (inactive); in test [10], 4% (inactive). Besides, the superoxide response (% of plate) in [3] was 111% (inactive). For the same compound, in test [4], the aptamer binding inhibition is 2% (inactive). The values for the response in test [5] and in [7] were 3.8% (inactive) and -0.97% (inactive), respectively. Besides, the binding (% of control) in test [8] is 102% (inactive). Besides, the efflux inhibition (fraction of control) in test [9] was -0.21 (inactive). Moreover, the differentiation response in test [11] was 4% (inactive).

In turn, `O=C(Nc1ccccc1)OCC1CCCN2CCCCC12` (configuration not stated) registered a double positive events in test [1] of 80%. For the same compound, the vesicle binding response in [1] was 511% (inactive). The inhibition is -0.27% (inactive) in test [2], -10.6% (inactive) in test [6] and 16% (inactive) in [10]. Further, in test [3], the superoxide response (% of plate) is 93.9% (inactive). The aptamer binding inhibition in test [4] is -2% (inactive). Also, the response is -23.8% (inactive) in test [5] and 1.1% (inactive) in [7]. Also, the binding (% of control) in [8] is 112% (inactive). The efflux inhibition (fraction of control) in [9] was -0.04 (inactive). In addition, in test [11], the differentiation response is 63% (active).

Compound `COc1ccc(N2C(=O)[C@@H]3Cc4ccccc4CN3C2=O)cc1` had a double positive events in test [1] of 63.2%. The vesicle binding response in [1] is 211% (inactive). Also, the inhibition in [2] is 14.6% (inactive); in test [6] it was -2.78% (inactive); in test [10] it was 7% (inactive). In addition, the superoxide response (% of plate) in test [3] was 89.7% (inactive). For the same compound, in test [4], the aptamer binding inhibition is 5% (inactive). In addition, the response in [5] is 12.1% (inactive); in [7], -2.4% (inactive). Moreover, in test [8], the binding (% of control) was 107% (inactive). In addition, the efflux inhibition (fraction of control) in test [9] was 0.01 (inactive). For the same compound, the differentiation response in [11] was 18.4% (inactive).
